Reference: PubChem BioAssay AID1159580 (chemical genetic matrix, 2015)
Values joined by “and” are separate entries in the source; they are usually repeats but may differ in a detail not shown here. Equal values may be shown once. The whole screen tested about 5,500 compounds, of which about 2,000 (36%) were called active. Another 18% or so got no clear call; they are omitted. Rule as the data show it: active = normalized growth mostly below about 0.91 (no sharp cut-off); inconclusive = no clear call, values can overlap the other calls; inactive = mostly above about 0.92. The list shows a part of the results.

Assay: chemical genetic growth profiling, strain panel (AID 1159580);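 also: tested at 20 µM; growth read once vehicle control cultures reached saturation at 30 °C; 1 = growth at the plate median or of vehicle wells; lower values mean less growth of the strain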
Conditions: S. cerevisiae deletion strains, growth OD

Measured: normalized growth

C[CH2][Hg][S]c1ccccc1C(=O)O
active: locus YAL013W, strain DEP1, active compounds read low 0.0571 | locus YAL021C, strain ccr4, active compounds read low 0.0644 | locus YAL026C, strain drs2, active compounds read low 0.0601 | locus YAL030W, strain snc1, active compounds read low 0.0549 | locus YBL061C, strain skt5, active compounds read low 0.0584 | locus YBR009C, strain hhf1, active compounds read low 0.0625 | locus YBR021W, strain FUR4, active compounds read low 0.0826 | locus YBR023C, strain chs3, active compounds read low 0.0607 | locus YBR171W, strain sec66, active compounds read low 0.0719 | locus YBR229C, strain ROT2, active compounds read low 0.0466 | locus YBR231C, strain swc5, active compounds read low 0.0602 | locus YBR279W, strain paf1, active compounds read low 0.0565 | locus YCL011C, strain gbp2, active compounds read low 0.0545 | locus YCL016C, strain dcc1, active compounds read low 0.0628 | locus YCL029C, strain bik1, active compounds read low 0.0644 | locus YCL061C, strain MRC1, active compounds read low 0.0624 | locus YCL069W, strain vba3, active compounds read low 0.0582 | locus YCR088W, strain abp1, active compounds read low 0.0571 | locus YDL005C, strain med2, active compounds read low 0.0718 | locus YDL035C, strain GPR1, active compounds read low 0.0506 | locus YDL040C, strain nat1, active compounds read low 0.0559 | locus YDL074C, strain BRE1, active compounds read low 0.0797 | locus YDL101C, strain DUN1, active compounds read low 0.0547 | locus YDL134C, strain PPH21, active compounds read low 0.0487 | locus YDL185W, strain tfp1, active compounds read low 0.056 | locus YDL192W, strain arf1, active compounds read low 0.0586 | locus YDR001C, strain nth1, active compounds read low 0.0548 | locus YDR069C, strain doa4, active compounds read low 0.0614 | locus YDR101C, strain arx1, active compounds read low 0.0572 | locus YDR137W, strain rgp1, active compounds read low 0.0826 | locus YDR150W, strain NUM1, active compounds read low 0.058 | locus YDR159W, strain sac3, active compounds read low 0.0891 | locus YDR162C, strain NBP2, active compounds read low 0.0541 | locus YDR195W, strain ref2 0.117 | locus YDR297W, strain sur2, active compounds read low 0.0559 | locus YDR318W, strain mcm21, active compounds read low 0.0596 | locus YDR334W, strain swr1, active compounds read low 0.06 | locus YDR335W, strain msn5, active compounds read low 0.0577 | locus YDR388W, active compounds read low 0.0549 | locus YDR392W, strain spt3, active compounds read low 0.0928 | locus YDR502C, strain sam2, active compounds read low 0.0576 | locus YEL003W, strain gim4, active compounds read low 0.0526 | locus YEL037C, strain rad23, active compounds read low 0.0545 | locus YEL061C, strain CIN8 (second series), active compounds read low 0.058 | locus YEL061C, strain CIN8, active compounds read low 0.0473 | locus YER015W, strain faa2, active compounds read low 0.0585 | locus YER016W, strain bim1, active compounds read low 0.059 | locus YER110C, active compounds read low 0.0716 | locus YER111C, strain swi4, active compounds read low 0.0734 | locus YER155C, strain BEM2 (second series), active compounds read low 0.0849 | locus YER155C, strain BEM2, active compounds read low 0.0624 | locus YER167W, strain BCK2, active compounds read low 0.0502 | locus YFR010W, strain ubp6, active compounds read low 0.0647 | locus YGL078C, strain dbp3, active compounds read low 0.0538 | locus YGL086W, strain mad1, active compounds read low 0.0535 | locus YGL167C, strain pmr1, active compounds read low 0.0714 | locus YGL173C, strain kem1, active compounds read low 0.0663 | locus YGL227W, strain vid30, active compounds read low 0.059 | locus YGL240W, strain doc1, active compounds read low 0.0734 | locus YGL248W, strain PDE1, active compounds read low 0.0448 | locus YGL253W, strain hxk2, active compounds read low 0.0514 | locus YGR078C, strain PAC10, active compounds read low 0.0492 | locus YGR135W, strain pre9, active compounds read low 0.0647 | locus YGR229C, strain SMI1, active compounds read low 0.0574 | locus YGR252W, strain gcn5, active compounds read low 0.152 | locus YHR013C, strain ard1, active compounds read low 0.106 | locus YHR027C, strain rpn1, active compounds read low 0.0612 | locus YHR030C, strain SLT2, active compounds read low 0.0498 and 0.113 | locus YHR079C, strain IRE1 (second series), active compounds read low 0.0541 | locus YHR079C, strain IRE1, active compounds read low 0.123 | locus YHR094C, strain hxt1, active compounds read low 0.0545 | locus YHR129C, strain ARP1, active compounds read low 0.0546 | locus YHR142W, strain chs7, active compounds read low 0.0696 | locus YHR200W, strain rpn10, active compounds read low 0.057 | locus YIL066C, strain RNR3, active compounds read low 0.0505 | locus YIL073C, strain SPO22, active compounds read low 0.103 | locus YIL125W, strain kgd1, active compounds read low 0.0543 | locus YIR030C, strain dcg1, active compounds read low 0.0568 | locus YJL092W, strain hpr5, active compounds read low 0.0555 | locus YJL095W, strain BCK1 (second series), active compounds read low 0.0563 | locus YJL095W, strain BCK1, active compounds read low 0.0505 and 0.109 | locus YJL115W, strain asf1, active compounds read low 0.0695 | locus YJL129C, strain trk1, active compounds read low 0.0829 | locus YJL134W, strain LCB3, active compounds read low 0.0483 | locus YJL154C, strain vps35, active compounds read low 0.0588 | locus YJL164C, strain tpk1, active compounds read low 0.0629 | locus YJL166W, strain qcr8, active compounds read low 0.0596 | locus YJL168C, strain set2, active compounds read low 0.0562 | locus YJL187C, strain SWE1 (second series), active compounds read low 0.0465 | locus YJL187C, strain SWE1, active compounds read low 0.0547 | locus YJR043C, strain POL32, active compounds read low 0.0607 | locus YJR066W, strain TOR1, active compounds read low -0.000335
